D1 PAM: enhances dopamine response at the human D1 receptor; HEK293 TREx D1 cells, calcium flux, dopamine EC20 potentiation; potentiation, % at 10 µM; actives 0.036% (n = 360,000); in the data active means potentiation above about 30%; further: 0% is about no effect
Target sequence (P21728 whole entry, looked up): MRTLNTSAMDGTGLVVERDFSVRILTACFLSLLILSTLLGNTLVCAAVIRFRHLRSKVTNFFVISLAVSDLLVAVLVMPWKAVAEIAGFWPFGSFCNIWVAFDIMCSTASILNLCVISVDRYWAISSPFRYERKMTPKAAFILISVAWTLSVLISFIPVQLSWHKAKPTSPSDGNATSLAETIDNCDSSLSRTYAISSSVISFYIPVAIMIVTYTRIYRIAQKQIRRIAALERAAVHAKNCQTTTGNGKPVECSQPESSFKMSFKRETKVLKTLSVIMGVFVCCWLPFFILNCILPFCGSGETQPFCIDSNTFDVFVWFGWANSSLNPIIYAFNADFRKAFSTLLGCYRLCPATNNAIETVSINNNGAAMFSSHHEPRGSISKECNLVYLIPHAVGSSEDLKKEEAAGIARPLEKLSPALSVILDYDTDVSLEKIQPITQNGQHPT
D3 antag: antagonists of human D3 dopamine receptor. AID 652054. D3R cells, DiscoveRx beta-arrestin luminescence, antagonist mode; hits give low values. P35462. max response, negative = inhibition, %. actives 2.5% (n = 360,000); in the data active means max response below about -50%; inconclusive means no clear call, values can overlap the other calls; further: on the % scale 0 is the no-effect control and ±100 the full control effect
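Cells plated overnight at 1500 cells/well, then exposed to library compounds with dopamine controls for 90 minutes at 37 degrees C. DiscoveRx reagent added for 30–60 minutes at room temperature; luminescence read, quantitative HTS format.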
D1 antagonist: antagonists of human D1 dopamine receptor. P21728. HEK293 TREx D1 cells, calcium flux, dopamine EC80; hits give low values. activity change, negative = inhibition, % at 10 µM. actives 3.2% (n = 360,000); in the data active means activity change below about -30%; further: on the % scale 0 is the no-effect control and ±100 the full control effect
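Antagonism measured as reduced calcium response to an EC80 dopamine addition following 180 s compound pre-read; cells were inducible HEK293 Trex D1 plated overnight at 30 C, read kinetically at 1 cycle/sec.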
D1 ag: agonists of human D1 dopamine receptor; HEK293 T-REx D1 cells, calcium flux, agonist mode; activation, % at 2 µM; actives 1% (n = 360,000); AID 504660; in the data active means activation above about 30%; further: 0% is about no effect
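Agonism was scored from calcium flux recorded over 180 s (1 read/s) after pintool compound addition, following a 10-cycle baseline. Cells were inducible force-coupled HEK293 TREx D1, plated overnight at 30 C and loaded with no-wash calcium dye.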
D3 ag: D3 dopamine receptor (human) agonism | actives 0.58% (n = 410,000) | P35462 | D3R DiscoveRx beta-arrestin cells, luminescence, 90 min | AID 652048 | max activation, %; in the data active means max activation above about 30%; further: 0% is about no effect
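Cells at 1500/well, incubated overnight, then treated with pinned compounds (dopamine as control) for 90 min at 37 degrees C. DiscoveRx reagent added for 30 - 60 minutes at room temperature; luminescence read.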
An asterisk follows results filed as active; u = inconclusive; x = no result given; ! = not active in a repeat. Compounds with a hit are over-represented: about 6% of the library has one in this group of screens.

SMILES | D1 PAM | D3 antag | D1 antagonist | D1 ag | D3 ag
CC1=C(C(=O)N2CCOCC2)C(c2ccc(OC(F)F)cc2)NC(=S)N1c1ccccc1 (configuration not stated) | -6 | 3 | x | 0 | 12
CCOc1ccc(N2C(=O)c3[nH]nc(-c4ccc(OC)cc4)c3C2c2cccs2)cc1 (configuration not stated) | -2 | x | 16 | 0 | 14
COc1ccc(N2CCN(CCOc3ccc4c(C)cc(=O)oc4c3)CC2)cc1 | 4 | -51* | -6 | 4 | -17
COn1c2c(c3c4no[n+]([O-])c4ccc31)CCCC2 | -3 | 5 | -30 | 1 | 7
CC1CCCN(C(=O)c2cc3c(Cl)nc4ccccc4c3s2)C1 (configuration not stated) | 0 | x | 6 | 1 | 8
COc1ccc(-c2cc(C(F)(F)F)nc(N3CCN(C)CC3)n2)cc1 | -3 | -66* | 12 | 4 | 1
Cc1ccc(NC(=O)CCn2c(=O)c3cccn3c3ccccc32)cc1C | 3 | -16 | -37*! | 3 | -10
C[C@H]1O[C@@H](O[C@H]2CC[C@@]3(C)[C@H](CC[C@@H]4[C@@H]3C[C@@H](O)[C@]3(C)[C@@H](C5=CC(=O)OC5)CC[C@]43O)C2)C[C@H](O)[C@@H]1O[C@H]1C[C@H](O)[C@H](O[C@H]2C[C@H](O)[C@H](O[C@@H]3O[C@H](CO)[C@@H](O)[C@H](O)[C@H]3O)[C@@H](C)O2)[C@@H](C)O1 | x | x | x | x | 8
CC(NC(=O)CCNC(=O)c1ccco1)c1ccccc1 (configuration not stated) | -6 | 19 | -42* | 0 | -2
Cc1ccc2nc(Cl)c3cc(C(=O)NC4CCC(C)CC4)sc3c2c1 (configuration not stated) | 2 | x | 3 | 0 | -3
O=[N+]([O-])c1cc(C(F)(F)F)ccc1NC1CCN(Cc2ccccc2)CC1 | -3 | -74* | -12 | 3 | -30
CC1(C(=O)NCCC#N)CCN1C(=O)C1(c2ccccc2)CC1 (configuration not stated) | x | -63* | x | x | -10
CN(C(=O)c1ccc(NC(=O)Cc2ccc(NC(=O)C3CCN(C(=O)c4ccccc4)CC3)cc2)cc1)C1CC1 | 2 | -99* | x | -1 | -45
CCSc1nnc(NC(=O)c2nc(S(=O)(=O)Cc3ccc(F)cc3)ncc2Cl)s1 | 9 | -68* | -1 | 1 | -18
COc1ccc(S(=O)(=O)N(CC(=O)NC2CC2)c2ccc(C)cc2)cc1 | 6 | 5 | 0 | 2 | -5
COc1ccc(NC(=O)c2cc(-c3cc(Cl)ccc3OC)n[nH]2)cc1OC | x | 27 | x | x | 6
CCOc1ccccc1NC(c1nnc(-c2ccccc2)o1)c1ccc(F)cc1Cl (configuration not stated) | -3 | x | 3 | 2 | -4
COc1ccc(-c2cc(C(F)(F)F)n3nc(C(=O)N4CCCC4)cc3n2)cc1 | -2 | 0 | 4 | 4 | 0
CC(C)(CCl)C(=O)Nc1ccc(OC(F)(F)F)cc1 | -5 | 22 | -11 | 9 | 6
O=C(Nc1ccc(F)c(Cl)c1)c1cc(S(=O)(=O)N2CCCc3ccccc32)ccc1F | 2 | x | 16 | 2 | -10
OCCNC(=S)NCCc1ccccc1 | 4 | -1 | 31 | 1 | -10
O=c1c2ccccc2nnn1Cc1nnc(-c2ccccc2Br)o1 | 6 | 2 | 13 | 47* | 1
COc1cc(NC(=O)CSc2ccc(-c3sc(-c4ccccc4)nc3C)nn2)cc(OC)c1 | -4 | x | 19 | 9 | 18
COc1ccccc1C(=O)NC1(C(F)(F)F)C(=O)Nc2c1c(=O)[nH]c(=O)n2-c1ccc(F)cc1 (configuration not stated) | -1 | x | 11 | -1 | -4
CC1=CC(=O)c2ccccc2C1=O | -2 | -53* | -3 | -2 | 6
Cc1cccc(N(CC(=O)NCc2ccco2)C(=O)CCC(=O)Nc2nccs2)c1C | x | -15 | 5 | 4 | -20
Cc1ccccc1Cn1c2ccccc2c2cnn(CC(=O)NCCCc3ccccc3)c(=O)c21 | -1 | x | 18 | 7 | -5
CC(C)OC(=O)c1cc(C(=O)c2cc(F)ccc2O)coc1=N | -2 | -20 | -3 | 12 | -2
O=C(c1ccc(CS(=O)(=O)c2ccc(Br)cc2)o1)N1CCCC1 | x | -15 | -4 | 14 | 4
O=C(CN1CCN(c2ccccn2)CC1)Nc1ccc(OCc2ccccc2)cc1 | -8 | 13 | -24 | 13 | 50*
